Set-up in all cases: scale not given: direction of the effect not stated beside the values
In assay [1] the target is Protein translocase subunit SecA (Escherichia coli (strain K12)) (UniProt P10408). Kind of assay: Assay to Identify E. coli SecA ATPase Inhibitors. In kind it is functional. The note with it: 30 µM.
Assay [2] concerns the target T1, Ubiquitin-activating enzyme e1, putative (Leishmania donovani (strain BPK282A1)) (UniProt E9BSI1).
T1 sequence (whole entry): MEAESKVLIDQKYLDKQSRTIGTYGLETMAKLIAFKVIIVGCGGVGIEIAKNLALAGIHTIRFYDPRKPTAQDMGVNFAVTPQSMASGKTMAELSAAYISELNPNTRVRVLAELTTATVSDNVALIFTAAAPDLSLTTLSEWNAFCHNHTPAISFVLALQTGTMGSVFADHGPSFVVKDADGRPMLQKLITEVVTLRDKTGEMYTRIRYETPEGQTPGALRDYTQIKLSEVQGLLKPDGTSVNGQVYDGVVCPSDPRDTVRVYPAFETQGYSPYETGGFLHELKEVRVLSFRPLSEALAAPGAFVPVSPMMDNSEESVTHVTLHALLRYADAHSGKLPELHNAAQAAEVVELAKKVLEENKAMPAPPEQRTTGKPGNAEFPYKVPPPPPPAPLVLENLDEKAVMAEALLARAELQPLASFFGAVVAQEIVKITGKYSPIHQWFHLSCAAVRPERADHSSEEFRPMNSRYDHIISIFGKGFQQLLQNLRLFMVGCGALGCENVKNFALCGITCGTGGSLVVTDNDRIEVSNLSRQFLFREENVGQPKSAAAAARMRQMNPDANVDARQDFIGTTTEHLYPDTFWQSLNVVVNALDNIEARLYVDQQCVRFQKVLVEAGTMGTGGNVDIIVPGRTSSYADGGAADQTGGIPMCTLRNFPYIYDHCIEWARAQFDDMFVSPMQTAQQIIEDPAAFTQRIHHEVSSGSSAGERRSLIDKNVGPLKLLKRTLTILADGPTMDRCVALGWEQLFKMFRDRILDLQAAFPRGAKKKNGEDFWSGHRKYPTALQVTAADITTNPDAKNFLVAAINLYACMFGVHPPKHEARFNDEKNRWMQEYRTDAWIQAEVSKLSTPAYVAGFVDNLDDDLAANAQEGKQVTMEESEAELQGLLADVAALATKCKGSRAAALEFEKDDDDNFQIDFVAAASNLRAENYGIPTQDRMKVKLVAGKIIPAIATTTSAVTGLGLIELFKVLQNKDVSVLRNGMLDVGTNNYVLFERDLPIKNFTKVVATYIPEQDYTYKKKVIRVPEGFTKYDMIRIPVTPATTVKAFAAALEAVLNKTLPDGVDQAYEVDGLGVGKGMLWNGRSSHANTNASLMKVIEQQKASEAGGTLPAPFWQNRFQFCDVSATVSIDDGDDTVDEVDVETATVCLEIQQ
Briefly: Leishmania donovani Ubiquitin Activating Enzyme (LdE1). The class given is functional. Conditions: 30 µM.

Assay [3] has as its target AMP-activated protein kinase, AMPK (Homo sapiens) (UniProt P54646+O43741+P54619+Q9UGJ0+Q9Y478+Q13131+Q9UGI9). Briefly: AMP-dependent Kinase enzyme assay. An in vitro enzyme assay that detects ADP turnover that is directly proportional to AMPK activity. This uses naive AMPK that is activated during the assay with MK-8722. The class given is functional. The note with it: 30 µM.

Assay [4] deals with Sialic acid-binding Ig-like lectin 9 (Homo sapiens) (UniProt Q9Y336). Kind of assay: Hs-Siglec9 ALPHAscreen SOP 20170721. Conditions: 10 µM. On the technique in general: Bead proximity is the source of the signal in Alpha formats.
Sequence of Sialic acid-binding Ig-like lectin 9 (Homo sapiens) (Q9Y336 whole entry): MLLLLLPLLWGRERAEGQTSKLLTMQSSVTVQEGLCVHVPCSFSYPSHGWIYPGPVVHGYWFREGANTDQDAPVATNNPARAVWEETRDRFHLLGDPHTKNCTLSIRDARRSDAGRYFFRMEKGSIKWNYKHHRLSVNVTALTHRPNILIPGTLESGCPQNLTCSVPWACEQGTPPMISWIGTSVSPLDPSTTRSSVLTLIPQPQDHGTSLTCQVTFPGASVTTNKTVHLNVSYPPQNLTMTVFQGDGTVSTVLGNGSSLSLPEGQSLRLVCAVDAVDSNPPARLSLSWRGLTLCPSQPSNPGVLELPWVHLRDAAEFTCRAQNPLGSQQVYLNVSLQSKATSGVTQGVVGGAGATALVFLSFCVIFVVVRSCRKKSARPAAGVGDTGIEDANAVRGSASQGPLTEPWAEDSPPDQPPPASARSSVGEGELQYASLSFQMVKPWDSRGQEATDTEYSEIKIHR
The test system of another assay is Trypanosoma cruzi. Kind of assay: Trypanosoma cruzi phosphomannomutase and mannose-1-phosphate guanylyltransferase assay. The class given is functional. Conditions: 10 µM.
Assay [5] deals with T2, Arginase-2, mitochondrial (Homo sapiens) (UniProt P78540).
T2 sequence (whole entry): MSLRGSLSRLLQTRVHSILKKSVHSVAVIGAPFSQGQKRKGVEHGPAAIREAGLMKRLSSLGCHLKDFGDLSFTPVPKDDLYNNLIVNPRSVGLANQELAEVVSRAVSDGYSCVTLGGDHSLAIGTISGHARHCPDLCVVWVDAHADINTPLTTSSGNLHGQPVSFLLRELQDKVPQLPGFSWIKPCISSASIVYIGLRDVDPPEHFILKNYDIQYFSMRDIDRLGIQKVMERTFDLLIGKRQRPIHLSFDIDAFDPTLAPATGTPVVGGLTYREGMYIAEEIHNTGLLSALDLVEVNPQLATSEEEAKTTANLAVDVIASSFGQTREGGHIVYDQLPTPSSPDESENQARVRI
Briefly: in vitro enzyme assay to detect the production of urea directly proportional to the activity of Arginase II. Note: in the data most compounds retested in dose-response had high values. The class given is functional. Conditions: 33.3 µM.

The target in assay [6] is T3, Proteasome subunit beta (Trypanosoma cruzi) (UniProt O96673).
T3 sequence (whole entry): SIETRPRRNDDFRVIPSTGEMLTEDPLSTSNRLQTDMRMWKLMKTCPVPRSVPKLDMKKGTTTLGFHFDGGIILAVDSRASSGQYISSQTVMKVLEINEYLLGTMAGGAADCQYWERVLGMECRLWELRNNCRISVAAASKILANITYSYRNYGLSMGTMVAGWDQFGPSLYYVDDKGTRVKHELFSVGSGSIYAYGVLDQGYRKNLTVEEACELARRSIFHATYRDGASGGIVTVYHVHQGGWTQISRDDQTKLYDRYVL
Briefly: Trypanosoma cruzi proteasome chymotrypsin-like activity (TcProtChymo) assay. Note: in the data most compounds retested in dose-response had high values. The class given is functional. Conditions: 9.37 µM.

Another assay is filed under the species Homo sapiens. Kind of assay: To identify inhibition of the IFN signalling (Jak-Stat) pathway via expression of an eGFP reporter gene under the control of an IFN-stimulated response element (ISRE) containing MxA promoter. The class given is functional. The note with it: 30 µM. (In general: Reporter assays use an easily measured gene product as a stand-in for the process of interest.)

The target in assay [7] is T4, Tyrosyl-tRNA synthetase, putative (Trypanosoma cruzi (strain CL Brener)) (UniProt Q4DSP6).
T4 sequence (whole entry): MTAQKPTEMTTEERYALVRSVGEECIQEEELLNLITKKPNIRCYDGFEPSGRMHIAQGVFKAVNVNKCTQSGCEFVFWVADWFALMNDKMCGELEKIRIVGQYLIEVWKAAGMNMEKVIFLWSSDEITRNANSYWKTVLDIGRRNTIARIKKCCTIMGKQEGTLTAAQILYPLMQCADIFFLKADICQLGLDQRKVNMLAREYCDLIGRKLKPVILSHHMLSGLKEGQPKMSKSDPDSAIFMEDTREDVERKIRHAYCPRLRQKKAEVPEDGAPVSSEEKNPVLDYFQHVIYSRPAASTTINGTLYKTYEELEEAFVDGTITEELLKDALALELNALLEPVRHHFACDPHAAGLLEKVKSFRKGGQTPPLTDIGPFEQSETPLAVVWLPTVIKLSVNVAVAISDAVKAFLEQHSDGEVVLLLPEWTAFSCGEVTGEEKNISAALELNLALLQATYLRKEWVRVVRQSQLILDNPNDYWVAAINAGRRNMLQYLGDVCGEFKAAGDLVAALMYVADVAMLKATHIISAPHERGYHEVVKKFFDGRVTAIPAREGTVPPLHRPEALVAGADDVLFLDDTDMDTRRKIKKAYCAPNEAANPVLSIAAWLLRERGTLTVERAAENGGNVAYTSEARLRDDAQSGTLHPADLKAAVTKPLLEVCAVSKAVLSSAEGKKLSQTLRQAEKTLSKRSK
Kind of assay: Trypanosoma cruzi tyrosyl tRNA synthetase (TcYRS) _High Tyrosine SOP. Note: in the data most compounds retested in dose-response had high values. In kind it is functional. The note with it: 30 µM.

Assay [8] concerns the target T4, Tyrosyl-tRNA synthetase, putative (Trypanosoma cruzi (strain CL Brener)). Kind of assay: Trypanosoma cruzi tyrosyl tRNA synthetase (TcYRS) SOP. The class given is functional. Conditions: 30 µM.
Assay [9] deals with Chromo domain-containing protein 1 (Saccharomyces cerevisiae (strain ATCC 204508 / S288c) (Baker's yeast)) (UniProt P32657). Kind of assay: ScCHD-1 Enzyme Inhibition Assay. Note: in the data most compounds retested in dose-response had high values. In kind it is functional. Conditions: 30 µM.
Sequence of Chromo domain-containing protein 1 (Saccharomyces cerevisiae (strain ATCC 204508 / S288c) (Baker's yeast)) (P32657 whole entry, the tested form may be a part): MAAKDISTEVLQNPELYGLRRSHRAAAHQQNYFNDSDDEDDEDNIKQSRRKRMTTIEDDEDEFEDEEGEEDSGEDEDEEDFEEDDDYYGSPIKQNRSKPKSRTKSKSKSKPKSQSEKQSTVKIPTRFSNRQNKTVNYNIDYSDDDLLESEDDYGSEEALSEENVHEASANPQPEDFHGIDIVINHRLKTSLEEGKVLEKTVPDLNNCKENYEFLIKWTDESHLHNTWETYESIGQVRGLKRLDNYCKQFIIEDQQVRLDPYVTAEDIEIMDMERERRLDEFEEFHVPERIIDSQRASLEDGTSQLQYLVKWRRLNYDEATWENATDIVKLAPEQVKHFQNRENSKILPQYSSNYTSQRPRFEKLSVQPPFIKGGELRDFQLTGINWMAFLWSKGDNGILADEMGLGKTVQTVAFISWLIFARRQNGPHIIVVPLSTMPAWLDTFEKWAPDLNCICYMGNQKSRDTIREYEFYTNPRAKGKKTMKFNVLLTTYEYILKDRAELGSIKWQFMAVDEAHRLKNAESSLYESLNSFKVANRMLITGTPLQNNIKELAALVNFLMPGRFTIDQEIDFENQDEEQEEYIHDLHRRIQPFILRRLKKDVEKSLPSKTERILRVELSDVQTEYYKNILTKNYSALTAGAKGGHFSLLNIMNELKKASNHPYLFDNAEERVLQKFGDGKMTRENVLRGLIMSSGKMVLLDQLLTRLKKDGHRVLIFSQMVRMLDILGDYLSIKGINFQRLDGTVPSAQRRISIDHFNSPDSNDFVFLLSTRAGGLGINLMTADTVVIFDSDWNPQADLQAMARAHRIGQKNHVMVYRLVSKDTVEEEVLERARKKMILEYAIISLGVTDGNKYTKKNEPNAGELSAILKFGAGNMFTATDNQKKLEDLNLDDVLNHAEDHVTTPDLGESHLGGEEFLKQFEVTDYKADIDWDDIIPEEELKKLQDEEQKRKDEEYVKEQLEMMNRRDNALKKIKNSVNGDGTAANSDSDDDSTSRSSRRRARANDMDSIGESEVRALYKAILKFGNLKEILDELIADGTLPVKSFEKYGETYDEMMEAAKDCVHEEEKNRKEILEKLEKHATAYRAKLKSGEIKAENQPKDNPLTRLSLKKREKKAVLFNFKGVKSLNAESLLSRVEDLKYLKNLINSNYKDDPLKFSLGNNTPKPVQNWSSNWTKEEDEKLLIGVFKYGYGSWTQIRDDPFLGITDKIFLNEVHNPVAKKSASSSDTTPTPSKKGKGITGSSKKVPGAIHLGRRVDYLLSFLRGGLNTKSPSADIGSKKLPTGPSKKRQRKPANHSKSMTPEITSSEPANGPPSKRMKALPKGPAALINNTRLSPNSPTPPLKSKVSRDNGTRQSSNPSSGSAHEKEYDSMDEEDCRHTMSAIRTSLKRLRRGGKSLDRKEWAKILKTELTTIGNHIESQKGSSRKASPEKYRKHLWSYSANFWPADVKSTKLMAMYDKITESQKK

For some of these results: Results with a measured potency or affinity are listed apart.

Sequence of Protein translocase subunit SecA (Escherichia coli (strain K12)) (P10408 whole entry): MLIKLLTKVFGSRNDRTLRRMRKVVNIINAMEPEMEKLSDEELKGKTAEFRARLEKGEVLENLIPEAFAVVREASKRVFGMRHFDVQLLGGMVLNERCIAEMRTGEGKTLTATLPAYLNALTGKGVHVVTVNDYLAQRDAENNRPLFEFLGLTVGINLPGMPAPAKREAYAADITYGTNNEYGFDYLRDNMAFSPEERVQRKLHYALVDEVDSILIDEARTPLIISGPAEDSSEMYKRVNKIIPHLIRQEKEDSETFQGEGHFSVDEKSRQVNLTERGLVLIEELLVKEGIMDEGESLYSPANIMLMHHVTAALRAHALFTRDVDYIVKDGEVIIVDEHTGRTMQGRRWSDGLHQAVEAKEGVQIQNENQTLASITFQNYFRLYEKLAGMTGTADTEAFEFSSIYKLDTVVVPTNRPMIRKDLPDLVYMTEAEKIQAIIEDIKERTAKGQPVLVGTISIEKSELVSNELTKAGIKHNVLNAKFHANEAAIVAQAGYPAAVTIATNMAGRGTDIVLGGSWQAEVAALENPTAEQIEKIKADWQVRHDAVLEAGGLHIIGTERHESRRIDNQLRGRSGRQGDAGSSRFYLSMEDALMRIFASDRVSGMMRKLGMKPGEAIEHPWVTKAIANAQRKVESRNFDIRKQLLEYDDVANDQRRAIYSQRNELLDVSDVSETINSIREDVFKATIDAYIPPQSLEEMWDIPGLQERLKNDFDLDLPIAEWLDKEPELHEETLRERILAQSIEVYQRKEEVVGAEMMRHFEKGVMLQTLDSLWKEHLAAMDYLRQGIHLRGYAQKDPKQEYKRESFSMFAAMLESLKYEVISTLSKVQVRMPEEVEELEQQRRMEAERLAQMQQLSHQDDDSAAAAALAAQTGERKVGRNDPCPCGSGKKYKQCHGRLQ

On to `Cc1cc(O)c(OCC(=O)/N=c2\[nH]cc(C)s2)cn1`, for which the Percent Effect in assay [1] was -5.77%; in assay [2] it was 18.4%; in [3], 3.17%; in assay [4], 0.981%; in the assay on Trypanosoma cruzi, 3.6%; in assay [5], -5.92%. Besides, the Percent Effect was 5.85% in [6]; -4.26% in the assay filed under Homo sapiens; 5.32% in [7]; 10.4% in [8]; -2.08% in [9].
As to `Cc1nc(CN(C)C2CCN(CC(=O)NC3CCOCC3)C2)no1` (stereo not drawn), the Percent Effect is -1.63% in assay [1]; 16.2% in [2]; -9.99% in assay [3]; 0.0133% in assay [4]; -0.836% in the assay with Trypanosoma cruzi; -3.14% in assay [5]. The Percent Effect in assay [6] was 11.1%; in the assay listed under Homo sapiens, 11.9%; in assay [7], 5.94%; in [8], 18.3%; in assay [9] it was -5.55%.
In the case of `Cc1nc(C2CCN(C(=O)c3cccnc3)CC2)c2sccn12`, the Percent Effect in assay [1] is -1.59%; in [2], 1.35%; in assay [3], 6.93%; in assay [4], 4.07%; with Trypanosoma cruzi, 3.36%; in assay [5], 3.48%. The Percent Effect in assay [6] is 7.8%; in the assay listed under Homo sapiens, -15.3%; in assay [7], 2.15%; in [8] it was 6.49%; in assay [9], -6.97%.
With `Cc1csc(N2CCN(C(=O)Cc3ccsc3)CC2)n1`, the Percent Effect in assay [1] was -6.47%; in assay [2], 21.6%; in assay [3], -0.587%; in [4] it was 9.11%; in the assay with Trypanosoma cruzi, 7.26%; in [5], 3.21%. Besides, the Percent Effect was 20.9% in [6]; 5.74% in the assay filed under Homo sapiens; 10.3% in [7]; 30.9% in assay [8]; -10.7% in [9].
As to `CC1CCN(Cc2cnc(S(=O)(=O)CC3CC3)n2CC2CCCO2)CC1` (stereo not drawn), the Percent Effect was -4.08% in assay [1]; -4.17% in assay [2]; 9.77% in assay [3]; 0.164% in assay [4]; -3.21% in the assay with Trypanosoma cruzi; -2.65% in assay [5]. Further, the Percent Effect is 0.877% in [6]; 4.06% in the assay listed under Homo sapiens; -1.05% in assay [7]; -7.69% in assay [8]; 5.99% in [9].
With `Cc1ccc(CN2CC(C(=O)Nc3ccccc3)C3(CCOCC3)C2)s1` (stereo not drawn), the Percent Effect in assay [1] was -2.15%; in [2], 8%; in assay [3], -1.41%; in [4] it was 0.774%; in the assay on Trypanosoma cruzi it was -0.579%; in assay [5], -44.3%. Moreover, the Percent Effect was 11.4% in [6]; -5.53% in the assay listed under Homo sapiens; 3.12% in assay [7]; 25% in assay [8]; -6.22% in assay [9].
Consider `COc1ccc(CNCc2ccnc(N3CCOCC3)c2)c(OC)c1`, for which the Percent Effect in [1] was -4.43%; in assay [2], 8.11%; in [3] it was -10.3%; in assay [4], 1.04%; in the assay on Trypanosoma cruzi, -3.49%; in [5], 3.21%. Also, the Percent Effect was 7.75% in assay [6]; 28.2% in the assay filed under Homo sapiens; 3.45% in assay [7]; 6.17% in [8]; -4.72% in assay [9].
Consider `NC(=O)c1ccc(OCC(=O)N2CCCC(n3cccn3)C2)cc1` (stereo not drawn), for which the Percent Effect is -3.58% in assay [1]; 15.6% in assay [2]; 6.85% in [3]; 2.82% in assay [4]; -2.06% in the assay with Trypanosoma cruzi; 1.9% in assay [5]. The Percent Effect is 7.2% in [6]; 1.54% in the assay filed under Homo sapiens; 7.62% in [7]; 14.1% in [8]; -7.55% in [9].
